# Compound activity deposited in PubChem by Johns Hopkins Ion Channel Center.
# KCNQ2 inh – blocks the rat KCNQ2 potassium channel | B-score at 10 µM | CHO-K1 KCNQ2, FluxOR thallium flux, 20 min; hits give low values | 310,000 compounds, 1.1% hits | AID 2156;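 active means fluorescence ratio B-score at most minus 3 library SDs, with starting brightness B-score within 2 library SDs, cut at about -5.5 in these data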
# KCNQ2 enhance – KCNQ2 (rat) channel potentiation; 310,000 compounds, 0.54% hits; O88943; B-score at 10 µM; AID 2239; CHO-K1 KCNQ2, FluxOR thallium flux fluorescence; hits give high values;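 active means fluorescence ratio B-score at least 3 SD of library B-scores, with initial fluorescence B-score within 3 of them, cut at about 5.3 in these data; same plate scores as AID 2156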;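 further: B-score of peak minus minimum over baseline fluorescence ratio after K+ and Tl+ stimulus; positive B-score means potentiation of KCNQ2 with more thallium influx and brighter signal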
# Kir21 confirm – confirmation of mouse Kir2.1 potassium channel inhibitors | shares compounds with KCNQ2 enhance | 2,300 compounds, 41% hits | Tl flux remaining, % of negative control (hits give low values), % at 10 µM | AID 2032 | Kir2.1-expressing cells, FluxOR thallium flux fluorescence; hits give low values;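 active means Primary-screen hit whose thallium flux fell at least 3 control SD below untreated wells in both duplicates, with normal baseline fluorescence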
# Target sequence (P35561 whole entry, looked up): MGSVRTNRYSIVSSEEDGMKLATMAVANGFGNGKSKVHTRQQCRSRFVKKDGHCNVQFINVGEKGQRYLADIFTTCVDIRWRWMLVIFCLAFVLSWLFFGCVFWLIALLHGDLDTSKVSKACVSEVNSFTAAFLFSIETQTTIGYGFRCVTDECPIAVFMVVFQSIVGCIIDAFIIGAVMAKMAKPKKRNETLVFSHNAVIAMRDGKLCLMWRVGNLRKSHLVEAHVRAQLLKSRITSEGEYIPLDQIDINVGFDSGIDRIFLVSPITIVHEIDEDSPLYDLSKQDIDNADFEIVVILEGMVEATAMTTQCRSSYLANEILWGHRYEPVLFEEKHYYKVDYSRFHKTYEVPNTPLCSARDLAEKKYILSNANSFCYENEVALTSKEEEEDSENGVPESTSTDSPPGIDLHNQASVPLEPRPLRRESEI
# HEK293 ctr – parental HEK293 activity in Kir2.1 inhibitor counter-screen. parental HEK293 cells, FluxOR thallium flux fluorescence; 0% = unstimulated blank wells. shares compounds with KCNQ2 enhance. FluxOR signal as % of negative control (100 = no effect), % at 10 µM. 2,300 compounds, 19% hits;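 active means dye signal at least 3 control SD above or below untreated wells in both duplicates, raw fluorescence within 3, either direction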;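 further: percent is based on the flux ratio of peak minus minimum fluorescence over baseline F0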
# CHO-K1 ctr – parental CHO-K1 activity in KCNQ2 potentiator counter-screen; shares compounds with KCNQ2 enhance; parental CHO-K1 cells, FluxOR thallium flux fluorescence; zero = vehicle mean+3SD, 100% = vehicle-minus-blank window; activity increase over 3SD of controls, % at 10 µM; 1,200 compounds, 43% hits;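 active means signal rise of at least 3 SD above the untreated control mean, in both duplicate wells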;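 further: counter screen of KCNQ2 potentiator hits so any rise reflects channel-independent effects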
# KCNQ1 pot spec – tests whether KCNQ2 potentiators also act on human KCNQ1; AID 2283; activation over 3SD threshold, % at 10 µM; shares compounds with KCNQ2 enhance; 1,200 compounds, 28% hits; CHO KCNQ1 stable, FluxOR thallium flux fluorescence; beyond 3SD, as % of vehicle-control signal;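 active means fluorescence ratio rise of at least 3 SD of vehicle wells above their mean, in both replicate wells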
# KCNQ2 pot confirm – confirmation of rat KCNQ2 potassium channel potentiators; shares compounds with KCNQ2 enhance; CHO-KCNQ2 cells, FluxOR thallium flux fluorescence; potentiation, less the hit threshold, % at 10 µM; 1,200 compounds, 68% hits; AID 2287;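 active means fluorescence ratio rising 3 SD or more over the vehicle control mean in both replicates, plus primary screen hit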;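 further: peak minus minimum thallium fluorescence divided by baseline after K/Tl stimulus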
# Kir21 spec – mouse Kir2.1 off-target activity of KCNQ2 potentiators. shares compounds with KCNQ2 enhance. HEK293 Kir2.1, FluxOR thallium flux fluorescence. activity over 3SD threshold, % at 10 µM. 1,200 compounds, 2% hits. AID 2345;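 active means fluorescence ratio rise of at least 3 SD above the vehicle-control mean, seen in both replicates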
# KCNQ2 W236L pot – rat KCNQ2 W236L mutant potentiation by KCNQ2 potentiators | AID 2558 | shares compounds with KCNQ2 enhance | CHO KCNQ2-W236L, automated patch clamp current | current increase over 3SD of negative controls (%), hits give high values, % at 25 µM | 940 compounds, 10% hits;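 active means current increase at least 3 SD of the untreated controls above them in both duplicate recordings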
# Hits are given with their value; i = inactive; nt = not tested or not shown. In the library only some 1.6% were active in any assay of this set; here they are far more common.
SMILES,KCNQ2 inh,KCNQ2 enhance,others
Cn1c(=O)c2c(nc(CN3CCN(C(c4ccccc4)c4ccccc4)CC3)n2CCCO)n(C)c1=O,i,nt,
O=C(Nc1ccccc1Br)c1ccccc1-c1ccccc1,i,nt,
COc1cc(OC)cc(C(=O)NNc2nc3cc4c(cc3s2)OCO4)c1,i,i,
C=CCc1cccc(/C=N/NC(=O)c2ccccc2OC)c1O,i,i,
CCCCN1C(=O)C(=O)N(CC(=O)Nc2ccccc2C(=O)OCC)C1=O,i,nt,
CNC(=S)N/N=C/C1=CCC2CC1C2(C)C (centres undefined),i,i,
Cc1cccc(NC(=O)CC(=O)Nc2cccc(C)c2)c1,i,nt,
CC(C)c1ccc(-n2c(-c3ccccc3)c[n+]3c2CCc2ccccc2-3)cc1,-7.4,i,Kir21 confirm=20%;HEK293 ctr=i
Cc1ccc(C(=O)NCCN2C3=NC[C@H](C(C)C)N3C[C@H]2Cc2ccc(O)cc2)cc1Br,i,nt,
Cc1nn(-c2cccc(Cl)c2)c2nc(-c3ccncc3)cc(C(=O)N3CCOCC3)c12,i,nt,
Cc1csc2c(N3CCN(C(=O)Nc4ccc(OC(F)(F)F)cc4)CC3)ncnc12,i,i,
O=C(NCCCN1CCOCC1)c1ccc(CSc2ccc(Cl)cc2)cc1,i,i,Kir21 confirm=62%;HEK293 ctr=i
O=C(OCC(=O)N(CCc1ccccc1)Cc1ccccc1)c1cc(S(=O)(=O)N2CCOCC2)ccc1F,i,nt,
N/C(=N\OC(=O)Nc1ccccc1)c1ncc(C(F)(F)F)cc1Cl,i,nt,
COc1cc(C(=O)N/N=C/c2ccc(OC(=O)c3cccc(C)c3)c(OC)c2)ccc1O,i,nt,
O=C(NCc1ccc(F)cc1)C(c1ccco1)N(C(=O)c1csnn1)C1CC1 (centres undefined),i,nt,
COC(=O)C1=NN(C(=O)c2ccc(Cl)cc2)C(O)(c2ccccc2)C1 (centres undefined),i,7.2,Kir21 confirm=i;HEK293 ctr=424%;CHO-K1 ctr=i;KCNQ1 pot spec=95;KCNQ2 pot confirm=55;Kir21 spec=i;KCNQ2 W236L pot=i
COc1ccc(OCC(O)CNC(=O)Nc2cc(F)ccc2C)cc1 (centres undefined),i,i,
Cc1ccccc1OCCNc1cc(N2CCNCC2)ccc1[N+](=O)[O-],i,nt,Kir21 confirm=35.5%;HEK293 ctr=i
O=C(CN1C2=NCCCN2c2ccccc21)c1ccc(Cl)cc1Cl,i,nt,
S=C(Nc1ccc(Cl)c(Cl)c1)NN1CCOCC1,i,nt,
C=CCn1c(=O)c(C(=O)Nc2cccnc2)c(O)c2ccccc21,i,nt,
Cc1ccc(NC(=S)NCc2ccc(F)cc2)c(C)c1,i,5.5,Kir21 confirm=i;HEK293 ctr=i;CHO-K1 ctr=i;KCNQ1 pot spec=i;KCNQ2 pot confirm=42;Kir21 spec=i;KCNQ2 W236L pot=i
O=C(Nc1cccc(-c2cn3c(n2)SCC3)c1)c1ccc(Br)o1,i,nt,
NC(=O)CCn1c2ccccc2c2ccccc21,i,i,
CCCCCCCCC1=NCCc2c1[nH]c1ccccc21,i,nt,Kir21 confirm=20.0%;HEK293 ctr=i
COc1ccc(N(C)S(=O)(=O)c2cccc(C(=O)Nc3cc(OC)ccc3OC)c2)cc1,i,nt,
COc1cccc(C(=O)NC(=S)N2c3ccccc3CC2C)c1OC (centres undefined),i,i,
